In PubChem BioAssay (NCI) one finds growth data, which are given here for 38 compounds.

This is part of a sample that, as a whole, favours compounds with a hit. Of some 83,000 tested, about 20% had one in any assay.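 Cell lines were cultured in 96-well plates, exposed to a single compound concentration, and assessed for percent growth 48 hours later.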 A number with no mark means an inactive call. Activity calls are given as the source filed them. How the source made its calls: active means growth percent below 10; inactive means the rest.

The test system of the first experiment is NCI-H522 lung. Nature of the experiment: NCI-60 one-dose screen, 48 h (100 = growth as untreated, 0 = no growth, -100 = all killed). The following applies: 10 µM.
`CN1/C(=C\C(I)C(I)C2=[N+](C)c3ccccc3C2(C)C)C(C)(C)c2ccccc21` (stereo unspecified): the growth is -14.1% (active).
`COc1ccc(-c2csc(NC(=O)CO[N+](=O)[O-])n2)cc1`: the growth was -39.7% (active).
Same read-out and setting: then `CCCCc1ccc(NC(=O)N(CCCl)N=O)cc1`, with 97%; and `Nc1nc2c(ncn2C2OC3COP(=O)(O)OC4C(COP(=O)(O)OC2C3O)OC(n2cnc3c(N)ncnc32)C4O)c(=O)[nH]1` (stereo unspecified), with 103%; and `CC(C)CCN(CCCNc1c2c(nc3cc(Cl)ccc13)CCCC2)CCC(C)C`, with 82.1%.
Still for that read-out and setting: under `FC(F)(F)c1ccc(-c2cnc(Cl)nc2NC2CCCCCC2)cc1` stands -6.08% (active); under `CCOC(=O)c1cc2c(n1Cc1cc(OC)cc(OC)c1)-c1oncc1CC2`, 4.32% (active); under `CCOCC[P+](c1ccccc1)(c1ccccc1)c1ccccc1`, 26.2%.

Another experiment relates to A549/ATCC NSCLC. The experiment is described as above. The following applies: 10 µM.
For the compound `COc1ccc(-n2nnc3c(sc4ccccc43)c2=O)cc1`, the growth is 10.8%.
Same read-out and setting: under `COc1ccc(Cn2cc3c(c2-c2cc(OC)c(OC)c(OC)c2)CCc2cnoc2-3)cc1[N+](=O)[O-]` stands 34%; under `Nc1ncc(-c2ccc(C(F)(F)F)cc2)c(NC2CCCCCC2)n1`, 18.6%.
Still for that read-out and setting: then `CC(C)(C)CC(C)(C)c1ccc(O)c(Cc2ccc(Cl)cc2Cl)c1`, with -88.5% (active).
The same measure, in the same setting: under `CC(=O)Nc1ccc2c(c1)C(N1CC3CCC(CC3)C1)c1ccccc1-2` (stereo unspecified) stands 85.9%; under `COc1cccc2c1C(=O)c1c(O)c3c(c(O)c1C2=O)C[C@@](O)(C(=O)COC(=O)c1cccnc1)C[C@@H]3OC1CC(N)C(O)C(C)O1` (stereo partly specified), -0.944% (active); under `O=C(CCl)N1c2ccccc2Sc2ccc3ccccc3c21`, 38%.
As to `CCOc1nc(-c2ccccc2)cc2c(O)c(C(=O)NC(C)C)[nH]c(=O)c12`, the growth is 104%.
Same read-out and setting: under `CN1/C(=C\C(I)C(I)C2=[N+](C)c3ccccc3C2(C)C)C(C)(C)c2ccccc21` (stereo unspecified) stands 11.3%; under `COc1ccc(-c2csc(NC(=O)CO[N+](=O)[O-])n2)cc1`, 84.9%; under `CCCCc1ccc(NC(=O)N(CCCl)N=O)cc1`, 102%.
Same read-out and setting: under `CCCCOCCOCCOCc1cc2c(cc1Br)OCO2` stands 91.2%; under `Nc1nc2c(ncn2C2OC3COP(=O)(O)OC4C(COP(=O)(O)OC2C3O)OC(n2cnc3c(N)ncnc32)C4O)c(=O)[nH]1` (stereo unspecified), 109%.
The same measure, in the same setting: under `O=[N+]([O-])c1ccc(-c2nc(-c3ccccc3)c(-c3ccccc3)n2-c2ccccc2)cc1` stands 34.6%.
As for `O=C1CC[C@@H](C(=O)N[C@H]2CSSC[C@@H](C(=O)N/C=C/c3ccc(O)cc3)NC(=O)[C@H](Cc3ccccc3)NC(=O)[C@@H]3CCCN3C(=O)[C@@H]3CCCN3C2=O)N1`, the growth was 85.2%.
As for `CCCCCc1cc[n+](CC(=O)c2ccc(Cl)cc2)cc1`, the growth was 91.3%.
For the compound `CC(C)CCN(CCCNc1c2c(nc3cc(Cl)ccc13)CCCC2)CCC(C)C`, the growth was 85.4%.
As for `FC(F)(F)c1ccc(-c2ncc(-c3ccc(C(F)(F)F)cc3)c(NCc3cc(C(F)(F)F)cc(C(F)(F)F)c3)n2)cc1`, the growth is 65.7%.
On the same count and under the same terms, under `CC(=O)CS(C)(=O)=O` stands 96.7%; under `COc1ccc(-c2csc(-c3cc(Cl)cc(Cl)c3Cl)n2)cc1`, 54.5%.
On the same count and under the same terms, then `Cc1nnc2c3nnc(-c4ccc(Cl)cc4)n3c3ccccc3n12`, with 96.8%; and `O=C(C=P(c1ccccc1)(c1ccccc1)c1ccccc1)c1ccc(Br)cc1`, with 72.4%; and `COc1cc(C2=Nc3c/c(=C\c4c(O)[nH]c5ccc(Cl)cc45)ccc3=N2)cc(OC)c1OC`, with 56.5%.
Same read-out and setting: under `NC(=O)c1ccc(Br)o1` stands 109%.
In the case of `C(=C\c1nc2ccccc2s1)/c1ccc(N2CCOCC2)s1`, the growth is 83.3%.
For the compound `COc1ccc(-c2nnc(N3CCN(C(=O)CN4CCN(c5ccc(Cl)cc5)CC4)CC3)nc2-c2ccc(OC)cc2)cc1`, the growth was 58.8%.
Still for that read-out and setting: under `Cc1ccc(C2C=C(c3ccc(Cl)cc3)N=C3SC=CN32)c(Br)c1` (stereo unspecified) stands 86.3%; under `N#CCC1CCCC1`, 101%; under `FC(F)(F)c1ccc(-c2cnc(Cl)nc2NC2CCCCCC2)cc1`, 17.4%.
Still for that read-out and setting: then `Oc1ccccc1-c1nnc(Cn2c(Cc3cccc4ccccc34)nc3ccccc32)o1`, with 100%.
Turning to `CCOC(=O)c1cc2c(n1Cc1cc(OC)cc(OC)c1)-c1oncc1CC2`, the growth was 29%.
Regarding `COc1ccc(-c2nnc(SC/C(=N\O)c3ccccc3)o2)cc1`, the growth was 107%.
Still for that read-out and setting: then `CCOCC[P+](c1ccccc1)(c1ccccc1)c1ccccc1`, with 45.3%; and `CCN(CC)CC(O)CNc1ccnc2cc(Cl)c(Cl)cc12` (stereo unspecified), with 101%.
The same measure, in the same setting: then `COc1cccc(C(=O)NNc2nc(N3CCN(C4CCCCC4)CC3)nc(N3CCN(C(c4ccccc4)c4ccccc4)CC3)n2)c1`, with 35.8%; and `COc1ccc(CCc2nc3cc(-c4c(C)noc4C)ccc3n2CCN2CCOCC2)cc1`, with 26.4%; and `Nc1ccc(C2=CC(c3ccc(Cl)cc3)N3C=CSC3=N2)cc1` (stereo unspecified), with -39.3% (active).
The same measure, in the same setting: under `CN(C)Cc1cccs1` stands 93.7%.
